Assay results from PubChem BioAssay AID1159580 (chemical genetic matrix, 2015).
In all, about 5,500 compounds went through this assay and about 2,000 (36%) were called active. Another 18% or so got no clear call; they are omitted. Cut-off read from the data, not from the text of the source: active = normalized growth mostly below about 0.91 (no sharp cut-off); inconclusive = no clear call, values can overlap the other calls; inactive = mostly above about 0.92. This is one part of the list.

Test: chemical genetic growth profiling, strain panel (AID 1159580);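 note: tested at 20 µM; growth read once vehicle control cultures reached saturation at 30 °C; 1 = growth at the plate median or of vehicle wells; lower values mean less growth of the strain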
Conditions: growth OD
[1] = S. cerevisiae deletion strains, locus YHR030C, strain SLT2, active compounds read low
[2] = S. cerevisiae deletion strains, locus YHR079C, strain IRE1, active compounds read low
[3] = S. cerevisiae deletion strains, locus YJL095W, strain BCK1, active compounds read low
[4] = S. cerevisiae deletion strains, locus YJR066W, strain TOR1, active compounds read low
[5] = S. cerevisiae deletion strains, locus YLR113W, strain HOG1, active compounds read low
[6] = S. cerevisiae deletion strains, locus YNL183C, strain NPR1, active compounds read low
[7] = S. cerevisiae deletion strains, locus YOR231W, strain MKK1, active compounds read low
[8] = S. cerevisiae deletion strains, locus YPL256C, strain CLN2, active compounds read low

Measured: normalized growth

Clc1ccc2c(c1)CCc1cccnc1C2=C1CCNCC1
inactive: [1] 0.968 | [2] 0.986 | [3] 1.04 | [4] 0.932 | [5] 1.03 | [6] 0.965 | [7] 0.992 | [8] 0.972

O=C1CCCCC/C=C/CCCCCCCCO1
inactive: S. cerevisiae deletion strains, locus YAL013W, strain DEP1, active compounds read low 0.986 | S. cerevisiae deletion strains, locus YBR021W, strain FUR4, active compounds read low 1.01 | S. cerevisiae deletion strains, locus YBR229C, strain ROT2, active compounds read low 1 | S. cerevisiae deletion strains, locus YCL029C, strain bik1, active compounds read low 1 | S. cerevisiae deletion strains, locus YDL035C, strain GPR1, active compounds read low 0.988 | S. cerevisiae deletion strains, locus YDL074C, strain BRE1, active compounds read low 0.949 | S. cerevisiae deletion strains, locus YDL101C, strain DUN1, active compounds read low 0.994 | S. cerevisiae deletion strains, locus YDL134C, strain PPH21, active compounds read low 0.999 | S. cerevisiae deletion strains, locus YDL185W, strain tfp1, active compounds read low 0.999 | S. cerevisiae deletion strains, locus YDL192W, strain arf1, active compounds read low 0.997 | S. cerevisiae deletion strains, locus YDR101C, strain arx1, active compounds read low 0.979 | S. cerevisiae deletion strains, locus YDR150W, strain NUM1, active compounds read low 1.01 | S. cerevisiae deletion strains, locus YDR162C, strain NBP2, active compounds read low 1 | S. cerevisiae deletion strains, locus YDR318W, strain mcm21, active compounds read low 0.985 | S. cerevisiae deletion strains, locus YDR388W, active compounds read low 0.99 | S. cerevisiae deletion strains, locus YDR502C, strain sam2, active compounds read low 0.969 | S. cerevisiae deletion strains, locus YEL061C, strain CIN8, active compounds read low 0.999 | S. cerevisiae deletion strains, locus YER110C, active compounds read low 0.992 | S. cerevisiae deletion strains, locus YER155C, strain BEM2, active compounds read low 1 | S. cerevisiae deletion strains, locus YER167W, strain BCK2, active compounds read low 0.974 | S. cerevisiae deletion strains, locus YGL078C, strain dbp3, active compounds read low 1 | S. cerevisiae deletion strains, locus YGL086W, strain mad1, active compounds read low 0.988 | S. cerevisiae deletion strains, locus YGL248W, strain PDE1, active compounds read low 1 | S. cerevisiae deletion strains, locus YGR078C, strain PAC10, active compounds read low 0.946 | S. cerevisiae deletion strains, locus YGR135W, strain pre9, active compounds read low 0.956 | S. cerevisiae deletion strains, locus YGR229C, strain SMI1, active compounds read low 0.893 | S. cerevisiae deletion strains, locus YGR252W, strain gcn5, active compounds read low 0.999 | [1] 0.999 | S. cerevisiae deletion strains, locus YHR079C, strain IRE1 (second series), active compounds read low 0.995 | S. cerevisiae deletion strains, locus YHR094C, strain hxt1, active compounds read low 0.997 | S. cerevisiae deletion strains, locus YHR129C, strain ARP1, active compounds read low 0.988 | S. cerevisiae deletion strains, locus YHR200W, strain rpn10, active compounds read low 1 | S. cerevisiae deletion strains, locus YIL066C, strain RNR3, active compounds read low 0.985 | S. cerevisiae deletion strains, locus YIL073C, strain SPO22, active compounds read low 1.01 | S. cerevisiae deletion strains, locus YIL125W, strain kgd1, active compounds read low 0.985 | S. cerevisiae deletion strains, locus YIR030C, strain dcg1, active compounds read low 1 | [3] 0.924 | S. cerevisiae deletion strains, locus YJL134W, strain LCB3, active compounds read low 1 | S. cerevisiae deletion strains, locus YJL168C, strain set2, active compounds read low 0.988 | S. cerevisiae deletion strains, locus YJL187C, strain SWE1 (second series), active compounds read low 1 | S. cerevisiae deletion strains, locus YJR043C, strain POL32, active compounds read low 0.953 | S. cerevisiae deletion strains, locus YJR075W, strain HOC1, active compounds read low 0.944 | S. cerevisiae deletion strains, locus YKL009W, strain mrt4, active compounds read low 1.01 | S. cerevisiae deletion strains, locus YKL068W, active compounds read low 1 | S. cerevisiae deletion strains, locus YKL085W, strain MDH1 (second series), active compounds read low 1.01 | S. cerevisiae deletion strains, locus YKL085W, strain MDH1, active compounds read low 1.01 | S. cerevisiae deletion strains, locus YKL190W, strain CNB1, active compounds read low 1 | S. cerevisiae deletion strains, locus YKR001C, strain vps1, active compounds read low 0.948 | S. cerevisiae deletion strains, locus YLR039C, strain RIC1, active compounds read low 0.869 | S. cerevisiae deletion strains, locus YLR058C, strain SHM2, active compounds read low 1 | S. cerevisiae deletion strains, locus YLR102C, strain apc9, active compounds read low 0.997 | S. cerevisiae deletion strains, locus YLR262C, strain YPT6, active compounds read low 0.859 | S. cerevisiae deletion strains, locus YLR268W, strain sec22, active compounds read low 0.975 | S. cerevisiae deletion strains, locus YLR330W, strain CHS5, active compounds read low 1.01 | S. cerevisiae deletion strains, locus YLR342W, strain FKS1 (second series), active compounds read low 0.968 | S. cerevisiae deletion strains, locus YLR371W, strain rom2, active compounds read low 0.999 | S. cerevisiae deletion strains, locus YLR418C, strain cdc73, active compounds read low 0.848 | S. cerevisiae deletion strains, locus YML016C, strain PPZ1, active compounds read low 1.01 | S. cerevisiae deletion strains, locus YML032C, strain rad52, active compounds read low 0.983 | S. cerevisiae deletion strains, locus YML124C, strain tub3, active compounds read low 0.995 | S. cerevisiae deletion strains, locus YMR078C, strain ctf18, active compounds read low 0.99 | S. cerevisiae deletion strains, locus YMR223W, strain ubp8, active compounds read low 0.973 | S. cerevisiae deletion strains, locus YMR263W, strain SAP30, active compounds read low 0.97 | S. cerevisiae deletion strains, locus YMR307W, strain GAS1, active compounds read low 0.898 | S. cerevisiae deletion strains, locus YNL067W, strain RPL9B, active compounds read low 1.01 | S. cerevisiae deletion strains, locus YNL128W, strain TEP1, active compounds read low 0.978 | S. cerevisiae deletion strains, locus YNL153C, strain GIM3, active compounds read low 0.972 | S. cerevisiae deletion strains, locus YNL233W, strain BNI4, active compounds read low 0.943 | S. cerevisiae deletion strains, locus YNL250W, strain rad50, active compounds read low 0.99 | S. cerevisiae deletion strains, locus YNL271C, strain bni1, active compounds read low 0.991 | S. cerevisiae deletion strains, locus YNL298W, strain CLA4, active compounds read low 0.993 | S. cerevisiae deletion strains, locus YNL307C, strain MCK1, active compounds read low 0.958 | S. cerevisiae deletion strains, locus YNL322C, strain KRE1, active compounds read low 1 | S. cerevisiae deletion strains, locus YNR052C, strain pop2, active compounds read low 1.01 | S. cerevisiae deletion strains, locus YOL006C, strain TOP1, active compounds read low 0.936 | S. cerevisiae deletion strains, locus YOL012C, strain htz1 0.561 | S. cerevisiae deletion strains, locus YOL147C, strain pex11, active compounds read low 1.01 | S. cerevisiae deletion strains, locus YOR061W, strain CKA2, active compounds read low 1.01 | S. cerevisiae deletion strains, locus YOR069W, strain VPS5, active compounds read low 1 | S. cerevisiae deletion strains, locus YOR136W, strain idh2, active compounds read low 0.992 | S. cerevisiae deletion strains, locus YOR144C, strain elg1, active compounds read low 1 | S. cerevisiae deletion strains, locus YOR184W, strain ser1, active compounds read low 0.955 | S. cerevisiae deletion strains, locus YOR316C, strain cot1, active compounds read low 0.999 | S. cerevisiae deletion strains, locus YPL055C, strain LGE1, active compounds read low 0.996 | S. cerevisiae deletion strains, locus YPL241C, strain CIN2, active compounds read low 1.01 | S. cerevisiae deletion strains, locus YPR119W, strain clb2, active compounds read low 0.994 | S. cerevisiae deletion strains, locus YPR141C, strain kar3, active compounds read low 0.991 | S. cerevisiae deletion strains, locus YPR163C, strain tif3, active compounds read low 1.01 | S. cerevisiae deletion strains, locus YPR167C, strain met16, active compounds read low 1 | S. cerevisiae deletion strains, strain wtn01, active compounds read low 0.96 | S. cerevisiae strains, strain wild type, active compounds read low 0.97

COC(=O)[C@@H]1C[C@H](OC(C)=O)C(=O)[C@H]2[C@@]1(C)CC[C@H]1C(=O)O[C@H](c3ccoc3)C[C@]21C
inactive: [1] 1 | [2] 0.994 | [3] 1 | [4] 0.936 | [5] 1.03 | [6] 0.957 | [7] 0.985 | [8] 1.01
